Experimental findings from PubChem BioAssay are described below.

The source made the active and inactive calls. The rule behind the calls is not given here.

For this experiment, the target named is Protein kinase 7 (PK7), Plasmodium falciparum 3D7 (PF3D7_0213400) (UniProt Q7YTF7). Kind of experiment: inhibition of Plasmodium PK7 catalytic activity – biochemical, TCAMS antimalarial set, Kinase-Glo luminescence (AID 1159587). The note with it: recombinant PfPK7, Kinase-Glo ATP depletion luminescence. Background: Kinase-Glo measures the ATP left after a reaction by luminescence.
Protein kinase 7 (PK7), Plasmodium falciparum 3D7 (PF3D7_0213400), sequence (Q7YTF7 1-343): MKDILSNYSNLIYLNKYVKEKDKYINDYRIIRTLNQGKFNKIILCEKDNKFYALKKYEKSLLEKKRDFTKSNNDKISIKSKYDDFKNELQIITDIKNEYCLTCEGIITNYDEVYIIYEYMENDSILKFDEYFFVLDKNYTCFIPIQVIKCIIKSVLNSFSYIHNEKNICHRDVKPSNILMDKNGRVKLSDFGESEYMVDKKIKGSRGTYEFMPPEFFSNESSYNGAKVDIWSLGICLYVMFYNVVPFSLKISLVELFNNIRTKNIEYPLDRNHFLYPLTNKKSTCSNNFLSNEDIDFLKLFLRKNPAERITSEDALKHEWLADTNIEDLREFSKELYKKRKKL
On to `Cc1cc(OCCN2CCCCC2)ccc1NC(=O)c1cccc2c(=O)n(Cc3ccc(Cl)cc3)cnc12`, for which the outcome was inactive.

In the case of `COc1ccc(CNCc2ccccc2)cc1-c1ccc(S(=O)(=O)NCCN2CCCC2)c(C)c1`, the result was inactive.

In the case of `COc1cc2ncnc(Nc3ccc(OCc4ccccc4)c(C(F)(F)F)c3)c2cc1OC`, the result was inactive.

Regarding `c1cc(CNC2Cc3ccccc3C2)cc(-c2cnc(N3CCNCC3)nc2)c1`, the result was inactive.

`COc1ccc(NC(=O)[C@H](CC(C)C)Nc2cc(C)nc(Nc3ccccc3)n2)cc1`: the result was inactive.

Regarding `O=C(Nc1cccc(-c2ccc(NCCCN3CCCC3)nc2)c1)c1ccccc1`, the result was inactive.

Turning to `CNC(=S)NN=C(C)c1ccccn1`, the outcome was inactive.

As for `CCN(CC)CCN(Cc1ccc(-c2ccc(C(F)(F)F)cc2)cc1)C(=O)Cn1c(CCc2c(F)cc(F)cc2F)nc(=O)c2ccccc21`, the outcome was inactive.

In the case of `Cc1cc(NCCC(=O)Nc2ccccc2)nc(NCCOc2ccccc2)n1`, the outcome was inactive.

As for `CCOC(=O)c1[nH]c2ccc(F)cc2c1NC(=O)CN1CCN(c2cccc(C(F)(F)F)c2)CC1`, the outcome was inactive.

In the case of `C=CCOc1ccc2ccccc2c1CNCCCCCCNCc1c(OCC=C)ccc2ccccc12`, the result was inactive.

Turning to `Cc1cc(N2CCOCC2)nc(Nc2ccc(NC(=O)Nc3ccc(F)cc3)cc2)n1`, the outcome was inactive.

As to `CC(C)CNCc1cccc(-c2cccc(CN(CCN(C)C)C(=O)Nc3ccccc3)c2)c1`, the result was inactive.

For `CC(C)(C)NCC(O)COc1ccc(Cl)cc1C1=NNC(=O)CC1` (stereo unspecified), the outcome was inactive.

With `Cc1cc(CNCCCCCCNCc2ccc(Cl)cc2)ccc1O`, the result was inactive.

For `CC(=O)Nc1ccc(CNCCc2ccc(NC(=O)c3cc(Cl)cc(Cl)c3)cc2)cc1`, the result was inactive.
